The whole screen tested about 5,500 compounds, of which about 2,000 (36%) were called active. Roughly 18% stayed inconclusive and do not appear here. Rule as the data show it: active = normalized growth mostly below about 0.91 (no sharp cut-off); inconclusive = no clear call, values can overlap the other calls; inactive = mostly above about 0.92. The list shows a part of the results.
Experiment: chemical genetic growth profiling, strain panel (AID 1159580);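 also: tested at 20 µM; growth read once vehicle control cultures reached saturation at 30 °C; 1 = growth at the plate median or of vehicle wells; lower values mean less growth of the strain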
Conditions: growth OD
[1] = S. cerevisiae deletion strains, locus YAL013W, strain DEP1, active compounds read low
[2] = S. cerevisiae deletion strains, locus YBR229C, strain ROT2, active compounds read low
[3] = S. cerevisiae deletion strains, locus YDL101C, strain DUN1, active compounds read low
[4] = S. cerevisiae deletion strains, locus YDL134C, strain PPH21, active compounds read low
[5] = S. cerevisiae deletion strains, locus YEL061C, strain CIN8, active compounds read low
[6] = S. cerevisiae deletion strains, locus YHR030C, strain SLT2, active compounds read low
[7] = S. cerevisiae deletion strains, locus YJR043C, strain POL32, active compounds read low
[8] = S. cerevisiae deletion strains, locus YLR039C, strain RIC1, active compounds read low
[9] = S. cerevisiae deletion strains, locus YLR262C, strain YPT6, active compounds read low
[10] = S. cerevisiae deletion strains, locus YNL153C, strain GIM3, active compounds read low
[11] = S. cerevisiae deletion strains, locus YPL241C, strain CIN2, active compounds read low

Measured: normalized growth

COC(=O)Oc1ccccc1C(=O)O
inactive: [1] 1.02 | S. cerevisiae deletion strains, locus YBR021W, strain FUR4, active compounds read low 0.976 | [2] 1.01 | S. cerevisiae deletion strains, locus YCL029C, strain bik1, active compounds read low 1.01 | S. cerevisiae deletion strains, locus YDL035C, strain GPR1, active compounds read low 0.995 | S. cerevisiae deletion strains, locus YDL074C, strain BRE1, active compounds read low 1.04 | [3] 1.02 | [4] 0.991 | S. cerevisiae deletion strains, locus YDL185W, strain tfp1, active compounds read low 1.01 | S. cerevisiae deletion strains, locus YDL192W, strain arf1, active compounds read low 1.02 | S. cerevisiae deletion strains, locus YDR101C, strain arx1, active compounds read low 1.01 | S. cerevisiae deletion strains, locus YDR162C, strain NBP2, active compounds read low 0.99 | S. cerevisiae deletion strains, locus YDR318W, strain mcm21, active compounds read low 1.01 | S. cerevisiae deletion strains, locus YDR388W, active compounds read low 1.01 | S. cerevisiae deletion strains, locus YDR502C, strain sam2, active compounds read low 1.01 | [5] 1.01 | S. cerevisiae deletion strains, locus YER110C, active compounds read low 1.03 | S. cerevisiae deletion strains, locus YER155C, strain BEM2, active compounds read low 1.01 | S. cerevisiae deletion strains, locus YER167W, strain BCK2, active compounds read low 1.01 | S. cerevisiae deletion strains, locus YGL078C, strain dbp3, active compounds read low 1.01 | S. cerevisiae deletion strains, locus YGL086W, strain mad1, active compounds read low 1.01 | S. cerevisiae deletion strains, locus YGL248W, strain PDE1, active compounds read low 1.01 | S. cerevisiae deletion strains, locus YGR135W, strain pre9, active compounds read low 1.01 | S. cerevisiae deletion strains, locus YGR252W, strain gcn5, active compounds read low 1.01 | [6] 1.01 | S. cerevisiae deletion strains, locus YHR079C, strain IRE1 (second series), active compounds read low 1.01 | S. cerevisiae deletion strains, locus YHR094C, strain hxt1, active compounds read low 1.02 | S. cerevisiae deletion strains, locus YHR129C, strain ARP1, active compounds read low 1.01 | S. cerevisiae deletion strains, locus YHR200W, strain rpn10, active compounds read low 1.02 | S. cerevisiae deletion strains, locus YIL066C, strain RNR3, active compounds read low 0.987 | S. cerevisiae deletion strains, locus YIL073C, strain SPO22, active compounds read low 1.03 | S. cerevisiae deletion strains, locus YIL125W, strain kgd1, active compounds read low 1.02 | S. cerevisiae deletion strains, locus YIR030C, strain dcg1, active compounds read low 1.01 | S. cerevisiae deletion strains, locus YJL095W, strain BCK1, active compounds read low 1.05 | S. cerevisiae deletion strains, locus YJL134W, strain LCB3, active compounds read low 1.01 | S. cerevisiae deletion strains, locus YJL168C, strain set2, active compounds read low 1.03 | S. cerevisiae deletion strains, locus YJL187C, strain SWE1 (second series), active compounds read low 1.02 | [7] 0.983 | S. cerevisiae deletion strains, locus YKL009W, strain mrt4, active compounds read low 1.01 | S. cerevisiae deletion strains, locus YKL068W, active compounds read low 1 | S. cerevisiae deletion strains, locus YKL085W, strain MDH1 (second series), active compounds read low 1.01 | S. cerevisiae deletion strains, locus YKL085W, strain MDH1, active compounds read low 1.01 | S. cerevisiae deletion strains, locus YKL190W, strain CNB1, active compounds read low 1.02 | S. cerevisiae deletion strains, locus YKR001C, strain vps1, active compounds read low 1.01 | [8] 1.02 | S. cerevisiae deletion strains, locus YLR058C, strain SHM2, active compounds read low 1.01 | S. cerevisiae deletion strains, locus YLR102C, strain apc9, active compounds read low 1.02 | [9] 1.04 | S. cerevisiae deletion strains, locus YLR268W, strain sec22, active compounds read low 1.02 | S. cerevisiae deletion strains, locus YLR330W, strain CHS5, active compounds read low 1.01 | S. cerevisiae deletion strains, locus YLR342W, strain FKS1 (second series), active compounds read low 0.995 | S. cerevisiae deletion strains, locus YLR371W, strain rom2, active compounds read low 1.02 | S. cerevisiae deletion strains, locus YLR418C, strain cdc73, active compounds read low 1.06 | S. cerevisiae deletion strains, locus YML016C, strain PPZ1, active compounds read low 0.999 | S. cerevisiae deletion strains, locus YML032C, strain rad52, active compounds read low 1.01 | S. cerevisiae deletion strains, locus YML124C, strain tub3, active compounds read low 1.01 | S. cerevisiae deletion strains, locus YMR078C, strain ctf18, active compounds read low 1.02 | S. cerevisiae deletion strains, locus YMR223W, strain ubp8, active compounds read low 1.01 | S. cerevisiae deletion strains, locus YMR263W, strain SAP30, active compounds read low 1.03 | S. cerevisiae deletion strains, locus YMR307W, strain GAS1, active compounds read low 1.06 | S. cerevisiae deletion strains, locus YNL067W, strain RPL9B, active compounds read low 1.07 | S. cerevisiae deletion strains, locus YNL128W, strain TEP1, active compounds read low 1.02 | [10] 1.03 | S. cerevisiae deletion strains, locus YNL233W, strain BNI4, active compounds read low 1.01 | S. cerevisiae deletion strains, locus YNL250W, strain rad50, active compounds read low 1.04 | S. cerevisiae deletion strains, locus YNL271C, strain bni1, active compounds read low 1.02 | S. cerevisiae deletion strains, locus YNL298W, strain CLA4, active compounds read low 1.02 | S. cerevisiae deletion strains, locus YNL307C, strain MCK1, active compounds read low 1.02 | S. cerevisiae deletion strains, locus YNR052C, strain pop2, active compounds read low 1.02 | S. cerevisiae deletion strains, locus YOL012C, strain htz1 0.797 | S. cerevisiae deletion strains, locus YOL147C, strain pex11, active compounds read low 1.02 | S. cerevisiae deletion strains, locus YOR061W, strain CKA2, active compounds read low 1.01 | S. cerevisiae deletion strains, locus YOR069W, strain VPS5, active compounds read low 1.01 | S. cerevisiae deletion strains, locus YOR136W, strain idh2, active compounds read low 1.02 | S. cerevisiae deletion strains, locus YOR144C, strain elg1, active compounds read low 1.02 | S. cerevisiae deletion strains, locus YOR184W, strain ser1, active compounds read low 1.02 | S. cerevisiae deletion strains, locus YOR316C, strain cot1, active compounds read low 1.02 | [11] 1 | S. cerevisiae deletion strains, locus YPR119W, strain clb2, active compounds read low 1.02 | S. cerevisiae deletion strains, locus YPR141C, strain kar3, active compounds read low 1.03 | S. cerevisiae deletion strains, locus YPR163C, strain tif3, active compounds read low 1.01 | S. cerevisiae deletion strains, locus YPR167C, strain met16, active compounds read low 1.01 | S. cerevisiae deletion strains, strain wtn01, active compounds read low 1.01 | S. cerevisiae strains, strain wild type, active compounds read low 1.02

O=C(/C=N\Nc1ccccc1)Nc1ccccc1C(=O)O
inactive: [1] 0.975 | [2] 0.98 | [3] 0.99 | [4] 0.99 | S. cerevisiae deletion strains, locus YDR150W, strain NUM1, active compounds read low 0.883 | [5] 0.986 | S. cerevisiae deletion strains, locus YGR229C, strain SMI1, active compounds read low 1.02 | [6] 0.716 | S. cerevisiae deletion strains, locus YHR087W, strain rtc3, active compounds read low 0.92 | S. cerevisiae deletion strains, locus YJL187C, strain SWE1, active compounds read low 0.983 | [7] 0.989 | S. cerevisiae deletion strains, locus YJR075W, strain HOC1, active compounds read low 0.953 | S. cerevisiae deletion strains, locus YLR058C, strain SHM2 (second series), active compounds read low 0.97 | S. cerevisiae deletion strains, locus YML094W, strain GIM5, active compounds read low 0.922 | S. cerevisiae deletion strains, locus YMR219W, strain ESC1, active compounds read low 0.976 | [10] 0.965 | S. cerevisiae deletion strains, locus YNL298W, strain CLA4 (second series), active compounds read low 0.93 | S. cerevisiae deletion strains, locus YNL322C, strain KRE1, active compounds read low 0.982 | S. cerevisiae deletion strains, locus YNR030W, strain Alg12, active compounds read low 0.958 | S. cerevisiae deletion strains, locus YPL055C, strain LGE1, active compounds read low 0.86 | S. cerevisiae deletion strains, locus YPR135W, strain CTF4, active compounds read low 0.812
active: S. cerevisiae deletion strains, locus YGR078C, strain PAC10, active compounds read low 0.92 | [8] 0.297 | S. cerevisiae deletion strains, locus YLR085C, strain ARP6, active compounds read low 0.666 | [9] 0.242 | [11] 0.792

— PubChem BioAssay AID1159580 (chemical genetic matrix, 2015)
